The values below come from PubChem BioAssay (NCATS).

Experiment [1] can be described thus: High-throughput drug toxicity screening in the BPDCN cell line Gen2.2 (AID 1224824).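 Further: cells exposed to compounds for 48 h before reading.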 The conditions noted are these: Gen2.2 BPDCN cells; at 45.8 µM (top of the series) unless noted. The essentials:
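Gen2.2 cells (500/well) in phenol red-free RPMI with 10% FBS were exposed to compounds for 48 h at 37 °C, 5% CO2. Viability was read by CellTiter-Glo luminescence and normalized to DMSO (100%) and 9.2 uM bortezomib (0%).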

A short description of experiment [2]: High-throughput drug toxicity screening in the BPDCN cell line Cal-1 (AID 1224825). Particulars: Cal-1 BPDCN cell viability, qHTS; at 45.8 µM (top of the series) unless noted. The essentials:
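500 Cal-1 cells/well, RPMI + glutamine + 10% FBS (phenol red-free); cpd added by pin tool; 48 h, 37C, 5% CO2; CTG 15 min RT, lumi read. Normalised: DMSO 100%, bortezomib 9.2 uM 0%.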
In general terms: qHTS replaces the single test concentration by a dilution series.

Experiment [3] is described as follows: qHTS profiling for inhibitors of Plasmodium falciparum (3D7) proliferation (AID 743322).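 Further: infected erythrocytes exposed to compound for 72 h before lysis; 100% = DMSO vehicle wells and 0% = 0.29 µM artemisinin.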 Particulars: P. falciparum 3D7 proliferation; at 28.7 µM (top of the series). The essentials: (§1)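 Erythrocytes infected with P. falciparum (0.3% parasitemia, 2.5% hematocrit) incubated with compounds 72 h at 37 C, 5% CO2. Lysis with saponin/Triton buffer containing SYBR Green I, overnight at room temperature in the dark; DNA fluorescence (485/535 nm) normalised to 0.29 uM artemisinin and DMSO.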

A short description of experiment [4]: qHTS profiling for inhibitors of Plasmodium falciparum (DD2) proliferation (AID 743323). Particulars: lower = more inhibition; at 28.7 µM (top of the series). Put shortly:
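SYBR Green fluorescence (ex 485, em 535 nm) of lysed cultures gives parasite DNA content; wells normalized to artemisinin (0.29 uM) and DMSO controls. Infected red cells: 0.3% parasitemia, 2.5% hematocrit, 72 h, 37 C.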

The nature of experiment [5]: qHTS profiling for inhibitors of Plasmodium falciparum (HB3) proliferation (AID 743324; active means well fitted curve in the direction sought with a large enough effect; an effect the other way counts as inactive or inconclusive;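 further: 100% = DMSO vehicle wells and 0% = artemisinin-treated control wells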). Particulars: Plasmodium falciparum HB3 blood-stage proliferation; at 28.7 µM (top of the series). The essentials:
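P. falciparum HB3 grown in erythrocytes (0.3% parasitemia, 2.5% hematocrit final) with compound for 72 h at 37 C, 5% CO2. Parasite DNA detected by SYBR Green after saponin/triton lysis overnight; normalized to 0.29 uM artemisinin and DMSO.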

A short description of experiment [6]: qHTS profiling of the MIPE4 collection as inhibitors of Plasmodium falciparum (3D7) proliferation (AID 743344).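 Further: scaled between DMSO vehicle wells and 0.29 µM artemisinin as full inhibition.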 Particulars: P. falciparum 3D7 in erythrocytes, SYBR Green DNA fluorescence, 72 h; at 28.5 µM (top of the series) unless noted. Put shortly:
as §1

A short description of experiment [7]: qHTS profiling of the MIPE4 collection as inhibitors of Plasmodium falciparum (DD2) proliferation (AID 743345). The conditions noted are these: P. falciparum Dd2 in erythrocytes, SYBR Green DNA, 72 h; at 28.5 µM (top of the series) unless noted. Put shortly:
as §1

A short description of experiment [8]: qHTS profiling of the MIPE4 collection as inhibitors of Plasmodium falciparum (DD2) proliferation (Rep 2) (AID 743346). Particulars: P. falciparum Dd2 in erythrocytes, SYBR Green DNA, 72 h; at 28.5 µM (top of the series) unless noted. Put shortly: as §1
Experiment [9] in a line: qHTS assay for cell viability of the p53RE-bla HCT-116 cell line (AID 743292; active means well fitted curve in the direction sought with a large enough effect; an effect the other way counts as inactive or inconclusive; further: on the % scale 0 is the no-effect control and ±100 the full control effect; nearly all actives have a fitted effect of over 55% in size). Put shortly: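 Quantitative high-throughput format: compounds in DMSO were pinned onto p53RE-bla HCT-116 cells (4,000/well) and incubated 16 h at 37 C. Total intracellular ATP, read by CellTiter-Glo luminescence, reflects viable cell number.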
Experiment [10] is described as follows: qHTS profiling of the MIPE4 collection as inhibitors of Plasmodium falciparum (HB3) proliferation (AID 743347).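 Further: plate controls were DMSO vehicle wells for no effect and artemisinin wells for full effect.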 The conditions noted are these: P. falciparum HB3 in erythrocytes, SYBR Green DNA, 72 h; at 28.5 µM (top of the series) unless noted. Put shortly: as §1

Records with an inconclusive call do not appear. Activity calls are given as the source filed them. Unless noted, how the calls were made is not given here.

Turning to `CCOC(=O)C1=C(C)NC2=C(C(=O)CC(C)(C)C2)C1c1ccc(-c2ccccc2)cc1` (stereo not drawn), in [1], the cell viability, % of control (lower = more cytotoxic) was 5.24%. Moreover, the viability (% of control) in experiment [2] amounted to 4.47%.
With `Cc1cn(-c2cc(NC(=O)c3ccc(C)c(Nc4nccc(-c5cccnc5)n4)c3)cc(C(F)(F)F)c2)cn1`, the remaining parasite growth % (stronger effect = lower value) in [3] was 3.06%. Moreover, the activity, percent of control in experiment [4] was found to be 12.7%. The remaining proliferation (% of control), lower = more inhibition in [5] stood at 2.94%. In experiment [6], this compound registered a parasite growth, % of DMSO control of 6.31%. Further, the parasite growth remaining, % of DMSO control (lower = more inhibition) in [7] turned out to be 8.07%. In experiment [8], this compound returned a parasite growth, % of control (lower = inhibition) of 27.3%. Besides, in [1], the cell viability, % of control (lower = more cytotoxic) was determined as 231%. Also, the viability (% of control) in [2] was 101%.
Turning to `COc1cccc2nc(-c3cccs3)nc(NN3C(=O)C=C(C)C3=O)c12`, the remaining parasite growth % (stronger effect = lower value) in experiment [3] stood at 92.8%. For the same compound, the activity, percent of control in experiment [4] came to 81.6%. Further, in experiment [5], the remaining proliferation (% of control), lower = more inhibition amounted to 87.8%. In experiment [6], this compound came in with a parasite growth, % of DMSO control of 27.1%. The parasite growth remaining, % of DMSO control (lower = more inhibition) in experiment [7] stood at 90.8%. Moreover, in [8], the parasite growth, % of control (lower = inhibition) amounted to 18.1%. Also, in experiment [1], the cell viability, % of control (lower = more cytotoxic) came to 4.3%. Also, the viability (% of control) in experiment [2] worked out at 3.16%.
On to `O=C(O)CCCc1c[nH]c2ccccc12`, for which the compound was classed as inactive in experiment [9]. The parasite growth, % of DMSO control in experiment [6] was 102%. Also, the parasite growth remaining, % of DMSO control (lower = more inhibition) in [7] was 20.4%. Moreover, in experiment [10], the growth, % of control is 102%. In [1], the cell viability, % of control (lower = more cytotoxic) came to 90.6%. Besides, in experiment [2], the viability (% of control) was 32.3%.
As for `c1ccc2c(CCNc3ccc(Nc4ccncc4)cc3)c[nH]c2c1`, the remaining parasite growth % (stronger effect = lower value) in experiment [3] is 1.57%. In addition, the activity, percent of control in experiment [4] amounted to 6.37%. Besides, in experiment [5], the remaining proliferation (% of control), lower = more inhibition was -0.777%. The parasite growth, % of DMSO control in experiment [6] amounted to 11.1%. In addition, the parasite growth remaining, % of DMSO control (lower = more inhibition) in [7] amounted to 10.6%. The compound also had a parasite growth, % of control (lower = inhibition) in [8] of 6.39%. In [10], the growth, % of control is 5.7%. Further, the cell viability, % of control (lower = more cytotoxic) in experiment [1] amounted to 5.37%. Moreover, the viability (% of control) in experiment [2] was found to be 3.61%.
As to `Nc1nc(Nc2ccc(S(N)(=O)=O)cc2)nn1C(=O)c1c(F)cccc1F`, in experiment [3], the remaining parasite growth % (stronger effect = lower value) worked out at 14.8%. The activity, percent of control in [4] stood at 9.84%. Besides, the remaining proliferation (% of control), lower = more inhibition in [5] was determined as 10.9%. Moreover, the parasite growth, % of DMSO control in experiment [6] came to 16.5%. Besides, in experiment [7], the parasite growth remaining, % of DMSO control (lower = more inhibition) was 11.8%. Also, the parasite growth, % of control (lower = inhibition) in experiment [8] came to 14.1%. The same compound registered a growth, % of control in [10] of 9.06%. The cell viability, % of control (lower = more cytotoxic) in experiment [1] came to 13.3%. For the same compound, the viability (% of control) in experiment [2] amounted to 6.01%.
Take `CC1=C(CO)C(=O)O[C@@H]([C@@H](C)[C@H]2CC[C@H]3[C@@H]4C[C@H]5O[C@]56[C@@H](O)C=CC(=O)[C@]6(C)[C@@H]4CC[C@]23C)C1`: in experiment [3], the remaining parasite growth % (stronger effect = lower value) is -1.7%. The activity, percent of control in experiment [4] was -0.497%. For the same compound, in [5], the remaining proliferation (% of control), lower = more inhibition was -0.146%. Also, the parasite growth, % of DMSO control in experiment [6] came out at 6.08%. In experiment [7], the parasite growth remaining, % of DMSO control (lower = more inhibition) was found to be 7.1%. This compound also showed a parasite growth, % of control (lower = inhibition) in [8] of 7.54%. The cell viability, % of control (lower = more cytotoxic) in experiment [1] was 3.38%. Besides, the viability (% of control) in experiment [2] stood at 1.9%.
Turning to `CC(=O)OCCN1C(=O)c2c(C)nc3ccc(S(=O)(=O)N4CCOCC4)cc3c2C1=O`, the remaining parasite growth % (stronger effect = lower value) in experiment [3] came to 96.2%. In experiment [4], the activity, percent of control worked out at 97.6%. In addition, the remaining proliferation (% of control), lower = more inhibition in experiment [5] stood at 103%. Moreover, the parasite growth, % of DMSO control in [6] turned out to be 365%. Also, in experiment [7], the parasite growth remaining, % of DMSO control (lower = more inhibition) stood at 102%. The compound also returned a parasite growth, % of control (lower = inhibition) in experiment [8] of 86.6%. Further, the growth, % of control in experiment [10] came out at 666%. The cell viability, % of control (lower = more cytotoxic) in experiment [1] amounted to 69.9%. Further, the viability (% of control) in experiment [2] was 47.9%.
`COc1cc2ncnc(Nc3ccc(F)c(Cl)c3)c2cc1NC(=O)C=CCN1CCCCC1`: in [3], the remaining parasite growth % (stronger effect = lower value) was -0.218%. The activity, percent of control in experiment [4] was 0.401%. The remaining proliferation (% of control), lower = more inhibition in experiment [5] is 0.28%. The compound also registered a parasite growth, % of DMSO control in [6] of 9.04%. Moreover, the parasite growth remaining, % of DMSO control (lower = more inhibition) in experiment [7] was 8.26%. The compound further came in with a parasite growth, % of control (lower = inhibition) in [8] of 11%. Moreover, the cell viability, % of control (lower = more cytotoxic) in experiment [1] was 10%. Besides, in experiment [2], the viability (% of control) came out at 3.6%.
Turning to `COC(=O)C[C@](O)(CCCC(C)(C)O)C(=O)O[C@@H]1C(OC)=C[C@]23CCCN2CCc2cc4c(cc2[C@H]13)OCO4`, the cell viability, % of control (lower = more cytotoxic) in experiment [1] came out at 131%. In experiment [2], the viability (% of control) worked out at 134%.
In the case of `C=CC(=O)Nc1cc2c(Nc3ccc(F)c(Cl)c3)ncnc2cc1C#CC(C)(C)N1CCN(C)CC1`, the remaining parasite growth % (stronger effect = lower value) in [3] is -1.21%. In addition, the activity, percent of control in experiment [4] is -0.164%. The remaining proliferation (% of control), lower = more inhibition in experiment [5] was -0.161%. Further, the parasite growth, % of DMSO control in [6] was 9.4%. Further, in experiment [7], the parasite growth remaining, % of DMSO control (lower = more inhibition) stood at 8.69%. This compound came in with a parasite growth, % of control (lower = inhibition) in [8] of 18%. The growth, % of control in [10] amounted to 4.67%. The cell viability, % of control (lower = more cytotoxic) in experiment [1] turned out to be 6.93%. Besides, in experiment [2], the viability (% of control) worked out at 1.87%.
